# Assay outcomes deposited in PubChem by National Center for Advancing Translational Sciences (NCATS).
# This is a sample that favours compounds with a hit; in the whole collection about 21% have one here.
# NS1 function inh: blocks influenza NS1 protein function. hit rate 0.4% among 270,000. Potency, µM (top dose mostly 46.1 µM), inactives show top-dose activity, positive = more growth. AID 2326; note: potency is the fitted concentration of half-maximal effect; actives are rising curves; nearly all actives have a fitted effect of over 50% in size
#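 Recovery from NS1-induced slow growth read by OD600 in budding yeast switched to galactose assay medium (pH 6.0, -URA) at 1:100 dilution. Compound 23 nl per well; the matching strain lacking NS1 serves as control.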
# Pf growth 48h: P. falciparum growth inhibition at 48 hours (one generation). P. falciparum luciferase growth in erythrocytes, 48 h. Potency, µM (top dose mostly 28.7 µM), inactives show at the top dose activity change, negative = inhibition, hits mostly inhibitors. hit rate 5.9% among 310,000. AID 504832; active = well fitted inhibition curve with a large enough effect; inconclusive = small, poorly fitted or top-dose-only effect, or another doubt; inactive = no such curve, though single readings can be large or run the other way; note: potency is the fitted concentration of half-maximal effect; % is set by controls: 0 for no effect and ±100 for the full control effect
#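 First compound was added to culture medium, then infected red cells at 0.1% parasitemia and 2% hematocrit (final). After incubation at 37 C under 5% CO2, luciferase detection reagent was dispensed and light output recorded.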
# SARS PLP yeast: SARS-CoV PLP inhibition in yeast. AID 485353. Potency, µM (doses to about 32.9 µM), without a hit: at the highest dose activity, positive = growth rescue, hits mostly activators. S. cerevisiae expressing SARS-CoV PLpro, growth rescue. hit rate 0.19% among 330,000; note: potency is the fitted concentration of half-maximal effect; 0% is about no effect; nearly all actives have a fitted effect of over 55% in size
# Pf growth 96h: P. falciparum growth inhibition at 96 hours; P. falciparum luciferase reporter growth, 96 h; hit rate 6.9% among 320,000; Potency, µM (highest dose often 28.7 µM), without a hit: at the highest dose activity change, negative = inhibition, most hits filed as inhibitors; active = well fitted inhibition curve with a large enough effect; inconclusive = small, poorly fitted or top-dose-only effect, or another doubt; inactive = no such curve, though single readings can be large or run the other way; note: potency is the fitted concentration of half-maximal effect; % is set by controls: 0 for no effect and ±100 for the full control effect
#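 Erythrocytes infected with luciferase-expressing P. falciparum were dispensed at 2% hematocrit and 0.05% parasitemia (final), then incubated with compounds 96 hours at 37 C in 5% CO2. Luminescence after detection reagent addition reported growth.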
# Shiga inhibitor: blocks Shiga toxin action in Vero cells. AID 2315. Vero cells, Shiga toxin protein synthesis inhibition reporter. inhibition, % at 38.7 µM. hit rate 9.2% among 290,000; in the data active = inhibition mostly above about 28%, no sharp cut-off; inactive = mostly below about 43%; note: 0% is about no effect
# Cycloheximide cs: affects cycloheximide protein synthesis inhibition readout, counter-screen; AID 2314; max response, %; hit rate 12% among 300,000; cell reporter, cycloheximide protein synthesis inhibition counterscreen; in the data active = max response mostly above about 13%, no sharp cut-off; inactive = mostly below about 14%; note: read at 38.3 µM for the half of the compounds with a filed dose; 0% is about no effect
# * hit, by the source's call; i = inactive; u = inconclusive; x = not tested or not shown; + = active, no number; [ ] = another dose, or the depositor's remark. Unless noted, calls come from the whole dose curve.
SMILES,NS1 function inh,Pf growth 48h,SARS PLP yeast,Pf growth 96h,Shiga inhibitor,Cycloheximide cs
Cc1cccc2c(C(=O)N3CCN(c4ccccc4)CC3)cc(-c3ccncc3)nc12,-18.6%,8.28µM*,-5.0%,u,6.4,-1.0
O=C(CCCC1=NS(=O)(=O)c2ccccc2N1)NCCc1ccc(Cl)cc1,-6.0%,-5.9%,0.7%,3.9%,26.0,1.5
Cc1ccc(SCC(=O)NCCc2ccc(F)cc2)cc1,-7.1%,13.7%,-4.4%,2.7%,15.2,-1.8
COC(=O)c1nnn(Cc2ccccc2)c1N,-22.9%,15.0%,8.9%,37.3%,-6.3,-1.3
CCOC(=O)Nc1nnc(CCc2ccccc2)s1,-14.0%,6.8%,3.4%,x,-2.2,-4.4
O=C1CC(c2ccco2)CC(O)=C1C=Nc1ccc(Br)cc1 (configuration not stated),-1.4%,-11.5%,-10.3%,x,-4.8,11.1
CCOc1ccc(-n2c(N)c(-c3nc4ccccc4n3C)c3nc4ccccc4nc32)cc1,14.3%,3.0%,10.4%,2.94µM*,-4.2,-4.3
O=C(c1ccccc1)c1cc(-c2ccccc2)on1,-22.9%,159.6%,-5.5%,x,-6.2,19.3*
Cn1ncc(C#N)c1NC(=O)c1nn2cccnc2c1Cl,14.9%,5.1%,-3.2%,4.65µM*,-12.5,-3.7
CC(=O)c1ccc(OCCCC(=O)N2CCN(S(=O)(=O)c3cccs3)CC2)cc1,-3.6%,u,-7.8%,9.28µM*,-7.1,0.7
Cc1ccc(SCCN2CCC(C(C)(C)C)CCC2=O)cc1 (configuration not stated),-65.0%,94.2%,15.1%,-12.9%,42.1*,25.4*
Cc1ccsc1/C=N/NC(=S)NCCc1ccccc1,x,13.9%,-6.7%,0.2%,30.6*,32.5*
CN1CCN(c2ccccc2NC(=O)c2ccc([N+](=O)[O-])o2)CC1,4.4%,u,-10.2%,40.0%,-14.5,11.7
CS(=O)(=O)c1ccc(Cl)c(NC(=O)C2CCCN(C(=O)c3ccc(Cl)cc3)C2)c1 (configuration not stated),x,u,0.4%,-28.0%,x,x
CCCCCn1nc(C(=O)OCc2nc(N)nc(Nc3ccccc3)n2)c2ccccc2c1=O,x,x,-7.0%,x,x,x
O=c1c(Cl)c2oc3ccccc3nc-2c2ccccc12,-0.2%,13.1µM*,-0.3%,-8.1%,-18.6,14.6
CCSc1nc2ccc(N3C(=O)C4C5C=CC(C5)C4C3=O)cc2s1 (configuration not stated),-12.6%,52.1%,-7.8%,79.9%,49.7*,26.6*
O=C(COc1ccc2c(c1)OCO2)Nc1ccccc1F,-6.3%,295.7%,-1.0%,u,107.8*,41.4*
CCc1cc(C(=O)O)c(NC(=O)/C=C/c2ccc(OC)cc2)s1,-38.3%,78.0%,0.0%,105.5%,36.9,31.6*
O=C(N/N=C/c1ccccc1Cl)C1CC1,-6.5%,0.8%,-2.8%,19.4%,-2.0,5.9
Nc1nc(-c2ccc(Br)cc2)cs1,-103.0%,72.9%,-32.7%,131.3%,87.9*,20.3*
Cc1ccc(CN(C(=O)c2csnn2)C(C(=O)NC2CCCC2)c2ccc(C)o2)cc1 (configuration not stated),-4.7%,14.7µM*,2.3%,-15.6%,-4.0,0.9
COc1ccc(NC(=S)N2CCCCCC2)cc1OC,x,-11.5%,-0.3%,4.5%[5.75 µM],-1.3,-1.4
CS(=O)(=O)c1ccc(C(=O)OCc2nnc(-c3ccccc3)o2)cc1[N+](=O)[O-],-35.9%,0.0%,-5.3%,1.8%,21.0,24.6*
Cc1nc2scc(-c3ccco3)c2c(=O)n1/N=C/N(C)C,6.0%,27.3%,1.7%,x,3.5,1.8
SMILES,NS1 function inh,Pf growth 48h,SARS PLP yeast,Pf growth 96h,Shiga inhibitor,Cycloheximide cs
NS(=O)(=O)c1ccc(CNC(=O)CNC(=O)c2ccc(F)cc2)cc1,-0.4%,15.9%,-1.1%,30.9%,67.8*,14.9*
COc1cc(C(=O)NC(C)c2cnn(-c3ccccc3C)c2C)cc(OC)c1OC (configuration not stated),2.6%,u,1.1%,7.1%,41.2,14.7*
Cc1ccc(OC(C)C(=O)N/N=C/c2ccccn2)cc1 (configuration not stated),-1.1%,-11.2%,0.1%,-18.1%,-13.4,-0.6
O=C(NCc1ccco1)c1ccccc1NS(=O)(=O)c1cccs1,-14.5%,7.5%,-13.6%,u,13.3,-2.3
CCN(CC)CCNC(=O)c1ccc(NC(=O)c2ccc(Cl)c(S(=O)(=O)Nc3ccccc3OC)c2)cc1,17.5%,u,-0.9%,2.33µM*,-2.2,-3.1
Cc1ccc(NC(=O)Cn2nnc(C(=O)NCc3ccc4c(c3)OCO4)c2N)cc1,-6.2%,0.0%,25.5%,31.6%,-5.4,0.9
C=CCn1nc2n(c1=O)-c1ccccc1SC2,-2.8%,11.8%,0.0%,0.0%,23.8,13.2
C=CCN=C1CCCc2c1[nH]c1ccc(C)cc21,x,44.6%,-9.7%,12.3%,50.1*,30.1*
CC(C)(C)c1ccc(C(=O)O/N=C(\N)c2ccccc2)cc1,-136.2%,-72.1%,-7.7%,u,74.2*,59.9*
Cc1ccc2ccc3c(c2n1)NS(=O)(=O)c1ccc(C(F)(F)F)cc1-3,x,x,x,x,-4.1,-4.4
COc1ccc2c(n1)Sc1nc3ccccc3nc1N2,-35.8%,180.7%,-5.3%,157.4%,75.3*,55.8*
Cc1ccc(N=CC2=C(O)CC(C)(C)CC2=O)nc1,0.9%,x,-6.4%,u,12.4,-1.4
CCOc1ccc(N2C(=O)/C(=C/c3ccccc3)N=C2SC)cc1,x,154.9%,-0.3%,40.4%,41.4,13.6
N#CCN1CCC(c2cc(-c3ccco3)n[nH]2)CC1,x,-13.8%,1.3%,u,15.7,-3.4
O=C1CS/C(=N/N=C/c2ccncc2)N1,0.7%,u,0.6%,14.7µM*,-1.1,-2.0
CN1CCN(C(=O)c2ccc(-n3cccn3)nc2)CC1,x,i,2.5%,68.6%,-1.8,4.4
CC(C)c1ccc(/C(C(=O)O)=C(\O)C(=O)O)cc1,-2.4%,x,x,x,x,x
Cc1ccc(S(=O)(=O)c2cnc(-c3ccccc3)nc2Oc2ccccc2)cc1,5.9%,3.8%,1.3%,10.2%,11.4,-4.5
Cc1[nH]n(C(N)=S)c(=O)c1N=Nc1ccc(S(=O)(=O)N2CCCCCC2)cc1,3.3%,x,u,63.9%,46.0,13.8
C[C@@H]1C(=O)O[C@H]2C[C@@]34[C@H]5C[C@@H](C(C)(C)C)[C@]36[C@H](OC(=O)[C@H]6O)O[C@]4(C(=O)O5)[C@]21O,x,x,x,x,-8.6,-4.2
COc1ccccc1-n1c(SCC(=O)N2CCc3ccccc32)nc2c(c1=O)SCC2,u,11.7µM*,2.4%,u,-3.3,9.4
c1ccc2cc(OCc3nc4ccccc4[nH]3)ccc2c1,-4.4%[9.22 µM],308.1%,-5.8%,-18.8%,107.9*,49.3*
Cc1cc(C)nc(Nc2ccc(C)c([N+](=O)[O-])c2)n1,-0.2%,15.0%,-1.0%,43.4%,53.9*,17.1*
O=C(CN1CCC(C(=O)c2ccc(F)cc2)CC1)NCc1ccccc1F,7.9%,-25.3%,-1.8%,6.57µM*,14.6,-3.4
COCCCNC(=S)NNC(=S)Nc1ccccc1,-33.3%,43.1%,-3.8%,37.5%,40.0*,26.9*
